The sample as a whole holds a higher share of hits than the screen did.
Marburg entry inh: blocks Marburg virus binding to or entry into cells. Marburg virus pseudotyped entry inhibition, cell reporter. Potency, µM (highest dose often 37.8 µM), for the others: top-dose activity change, negative = inhibition, most hits filed as inhibitors. 1.8% of 300,000 active. AID 540276; calls by dose curve; tested in HEK293 cells; also: potency is read from the fitted curve at half-maximal effect; % is scaled to controls: 0 for no effect and ±100 for the full control effect
CHX counter-1: counter-screen hit for Shiga toxin inhibitors, cycloheximide. cell reporter, cycloheximide protein synthesis inhibition counterscreen. max response, %. 12% of 300,000 active. AID 2314; in the data active = max response mostly above about 13%, no sharp cut-off; inactive = mostly below about 14%; also: read at 38.3 µM for the half of the compounds with a filed dose; 0% is about no effect
Shiga inhibitor: Shiga toxin inhibition; Vero cells, Shiga toxin protein synthesis inhibition reporter; inhibition, % at 38.7 µM; 9.2% of 290,000 active; AID 2315; in the data active = inhibition mostly above about 28%, no sharp cut-off; inactive = mostly below about 43%; also: 0% is about no effect
AMA1 RON2 block: inhibitors of Plasmodium falciparum AMA1-RON2 interaction. AID 720542. AlphaScreen AMA1-biotinylated RON2 peptide binding. Potency, µM (titrated, usually from 58.2 µM), for the others: at the highest dose activity change, negative = inhibition, usual class: inhibitors. 0.2% of 360,000 active; active = well fitted inhibition curve with a large enough effect; inconclusive = small, poorly fitted or top-dose-only effect; inactive = no such curve, though single readings can be large or run the other way;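 also: potency is read from the fitted curve at half-maximal effect; 0% = vehicle wells and -100% = peptide control; nearly all actives have a fitted effect of over 45% in size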
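AMA1 (3D7) with his tag at 25 nM final met compounds first, then biotinylated RON2 peptide at 25 nM; detection used donor plus acceptor beads, 10 µg/mL apiece, read by AlphaScreen after 30 min at room temperature.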
Lassa entry inh: inhibitors of Lassa virus binding or cell entry; AID 540256; 1.2% of 300,000 active; Lassa virus pseudotype entry inhibition, cell reporter; Potency, µM (titrated, usually from 37.9 µM), without a hit: at the highest dose activity change, negative = inhibition, hits mostly inhibitors; calls by dose curve; tested in HEK293 cells; also: potency is read from the fitted curve at half-maximal effect; % is scaled to controls: 0 for no effect and ±100 for the full control effect; nearly all actives have a fitted effect of over 50% in size
CHX counter-2: affects protein synthesis reporter in cycloheximide counter-screen | shares compounds with Shiga inhibitor | Cycloheximide counterscreen, protein synthesis reporter, Shiga toxin assay | Potency, µM (doses to about 38.3 µM), inactives show top-dose activity (activation), actives largely listed as activators | 3% of 510 active | AID 2318; calls by dose curve; also: potency is read from the fitted curve at half-maximal effect; 0% is about no effect
The depositor's hits bear a star; ? = inconclusive; / = no result shown; + = active, no number; [ ] = remark or other dose.

SMILES	Marburg entry inh	CHX counter-1	Shiga inhibitor	AMA1 RON2 block	Lassa entry inh	CHX counter-2
COc1cc(NC(=O)C2=CC(c3ccc(F)cc3)=NS(=O)(=O)N2C)cc(OC)c1OC	-3%[46.1 µM]	/	/	/	22%[46.1 µM]	/
c1cc2c(cc1OCCNC1CCCC1)CCC2	/	8	-4	/	/	/
CCOC(=O)c1ccc(NCc2ccncc2)cc1	-4%	/	/	5%	16%	/
O=C(/C=C/Nc1ccc(F)cc1F)c1ccco1	?	10	49*	-4%	?	0.25µM*
COc1ccccc1Nc1nnc(SCC(=O)NC2CCCC2)s1	/	/	/	7%	/	/
CN(Cc1ccc(Cl)cc1Cl)C(=O)c1cc(=O)c2ccccc2o1	1%[46.1 µM]	-1	24	-2%	-2%	/
COc1ccc(NC2=CC(c3ccccc3)N(c3ccc(OC)cc3)C2=O)cc1 (centres undefined)	-10%[14.2 µM]	5	65*	-17%	-8%[14.3 µM]	-2%
C[C@H](O)[C@@H]1C(=O)N2CCc3c([nH]c4ccccc34)[C@@H]2C[C@@H]1N(C)C(=O)NC1CCCCC1	/	/	/	11%	/	/
COc1ccc(/C=N/Nc2nc(Nc3ccccc3)nc(N3CCCC3)n2)cc1[N+](=O)[O-]	?	-1	-17	79%	2%[46.1 µM]	/
COc1ccc(C2CC(c3ccccc3)=NN2C(=O)c2ccc(F)cc2)cc1 (centres undefined)	4%	11	-2	-5%	-12%	/
COc1ccc(C(CNC(=O)C(=O)NC2CCCC2)N2CCN(C)CC2)cc1 (centres undefined)	-2%[46.1 µM]	/	/	-2%	-22%	/
O=C(c1ccc(N2CCOCC2)nc1)N1CCOCC1	29%	1	58*	5%	7%	5%
N/C(=N\OC(=O)c1cc(-c2ccccc2)nc2ccccc12)c1ccccn1	/	5	-11	49%	/	/
COc1ccc(CC(=O)NC(C)c2nnc(SCC(=O)Nc3nc(C)cs3)n2C)cc1 (centres undefined)	19%	0	30*	0%	4%	-1%
O=C(c1ccccn1)c1ccc2ccccc2n1	3%[46.1 µM]	10	56*	2%	4%	-1%
Cc1cnc(C(=O)Nc2ccc(C(=O)N3CCCCC3)cc2)cn1	17%[46.1 µM]	6	12	9%	21%	/
O=C(CSCc1ccc(Cl)cc1)N1CCOCC1	17%	10	66*	-10%	21%	7%
Oc1ccc(C2C[C@H]3CC[C@@H]2C3)cc1O (some centres undefined)	?	1	34*	-22%	8%	0%
Cn1ncc(Cl)c1C(=O)Nc1ccc(Cl)cn1	5%	15	45*	-9%	20%	?
COc1ccc(CC(=O)NC(C)c2nnc(SCC(=O)c3ccc(Br)cc3)n2C)cc1 (centres undefined)	19%	26	-17	-3%	16%[14.3 µM]	/
O=C(NCC(=O)N1CCN(c2ccccn2)CC1)c1ccc(Br)o1	-3%[46.1 µM]	9	36*	-4%	15%[46.1 µM]	-3%
COc1cc(/C=C(\C#N)c2nc3ccccc3[nH]2)cc(OC)c1O	-20%[46.1 µM]	9	64*	-1%	2%[46.1 µM]	?
CSc1cccc(NC(=O)c2c(Cl)cnn2C)c1	26%	14	33*	-16%	?	?
N#C/C=C1/NC(=O)c2ccccc2S1	-2%	1	71*	7%	1%	1%
COC(=O)[C@H](C=C[C@H](C)Cc1cc(Br)cc(OCc2ccccc2)c1OC)OCc1ccccc1	-15%[14.2 µM]	/	/	/	/	/
SMILES	Marburg entry inh	CHX counter-1	Shiga inhibitor	AMA1 RON2 block	Lassa entry inh	CHX counter-2
Cc1ccc(NC(=O)c2cccc(N3C(=O)C4C5C=CC(C5)C4C3=O)c2)cc1C (centres undefined)	/	6	18*	10%	/	3%
CC(=O)c1ccc(-c2cccc([C@H]3[C@@H]4C=CC[C@@H](C)[C@@H]4C(=O)N3Cc3ccccc3)c2)cc1	/	18	36*	-23%	/	-1%
O=C(/C=C\c1ccco1)Nc1nc(-c2ccc3ccccc3c2)cs1	?	21	58*	-18%	-4%	3%
N/C(Cc1nc(-c2ccc(Cl)cc2)cs1)=N\O	6%	/	/	/	/	/
CCOc1ccc(NC(=O)c2cc(F)c(F)cc2Cl)cc1OCC	?	-2	2	18%	3%	/
Cc1ccc(CNC(=O)CCCCCn2c(=O)c3sccc3n(CC(=O)N3CCCCC3C)c2=O)cc1 (centres undefined)	-13%[46.1 µM]	/	/	/	-23%[46.1 µM]	/
CCCNC(=O)Cn1c(=O)c2cccn2c2cccnc21	/	/	/	/	7%[46.1 µM]	/
CC(c1ccco1)N(C(=O)c1cc(Cl)cc(Cl)c1)c1ccccn1 (centres undefined)	?	1	24*	-3%	-29%	-1%
CCOC(=O)c1[nH]c2ccc(OC)cc2c1NC(=O)C(C)N1CCC2(CC1)OCCO2 (centres undefined)	2%	5	49*	/	/	-1%
CC(=O)c1cccc(NC(=O)Cc2ccc(NC(=O)N3CCCCc4ccccc43)cc2)c1	/	/	/	/	19%[46.1 µM]	/
COc1ccc(S(=O)(=O)Nc2c(C(=O)O)[nH]c3ccccc23)cc1OC	27%	16	30*	0%	2%	5%
Cc1ccc(NC(=O)Nc2ccc([N+](=O)[O-])cc2)nc1	-15%[46.1 µM]	7	22	19%	?	/
O=c1c(-c2ccc(O)cc2)coc2cc(O[C@@H]3O[C@H](CO)[C@H](O)[C@H](O)[C@H]3O)ccc12	/	11	49*	/	/	3%
Cc1ccc(C(C(=O)NCc2ccco2)N(C(=O)Cn2nnc3ccccc32)c2ccccc2)o1 (centres undefined)	2%[46.1 µM]	4	64*	0%	?	5%
COc1nc2ccccc2c(=O)n1-c1ccc(C)cc1	-16%	-3	19*	-14%	?	-1%
COc1ccc(NC(=O)CSc2nccn2-c2cccc(OC)c2)cc1	?	0	40*	-5%	?	2%
CC(=O)c1ccc(N2CCN(S(=O)(=O)c3ccc4c(c3)CC(C)N4C(C)=O)CC2)cc1 (centres undefined)	?	11	34*	8%	?	9%
CC(C)c1ccc(NC(=O)N2CCCC2C(=O)Nc2ccc(-n3cnnn3)cc2)cc1 (centres undefined)	10%[46.1 µM]	14	29*	0%	9%[46.1 µM]	2%
CCCCN(C)CCNC(=O)c1ccc(Cn2c(=S)[nH]c3ccc(Br)cc3c2=O)cc1	?	8	-2	51%	7%	/
O=C(NCCN1C(=O)S/C(=C\c2ccc(Cl)cc2)C1=O)c1ccc(F)c(S(=O)(=O)N2CCOCC2)c1	7%	-1	33*	-2%	4%	?
O=C(CSc1nc2ccccc2o1)N1CCCC1	12%	13	9	-9%	5%	/
COc1ccc(-c2nnc3sc(-c4ccccc4OC)nn23)cc1	0%	1	87*	-3%	-2%	-2%
C=C1C(O)C2OC3(CCC(/C=C/C(C)C4CC(C)=CC5(OC(CC(C)(O)C(=O)O)CCC5O)O4)O3)CCC2OC1C(O)CC(C)C1OC2(CCCCO2)CCC1C (centres undefined)	/	-3	+	/	/	3%
O=C(CC[C@H]1O[C@@H](n2ccc(=O)[nH]c2=O)[C@H](O)[C@@H]1O)NCC(c1ccccc1)c1ccccc1	/	/	/	-4%	/	/
CCCNC(=O)c1ccc2snnc2c1	1%	5	29*	1%	-7%	-2%
